SMILES strings stand for the structures. Some of the results follow. Inconclusive results are not listed. Activity calls are given as the source filed them.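 The calls were made as follows: active = fitted half-maximal concentration for signal loss at or below twice the highest dose tested, in every separate run (actives reach about 64 µM in these data); inconclusive = runs disagree, or flat partial signal loss, or poor fit; inactive = the rest.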

A short description of this assay: DNA binders displacing acridine orange – biochemical, fluorescence polarization, cherry-pick, artefact control for RAD52 inhibitor project, dose response (AID 652128). Particulars: Salmon sperm DNA/acridine orange FP displacement, DNA binding.
As to `CCCCCCCCCCCCn1ccc(=N)cc1`, the compound was called inactive.

With `CCOc1cccc(=NC2CCCCC2)c2c(C)[nH]c(C)c12`, the AC50 was 36 µM (active).

Consider `C[N+]1(C)CCOC(O)(c2ccc(-c3ccc(C4(O)C[N+](C)(C)CCO4)cc3)cc2)C1` (stereo not given), for which the compound was classed as inactive.

Consider `CC1=CC(=Cc2sc3ccccc3[n+]2C)C=C(C)O1`, for which the result was inactive.

In the case of `COc1ccc2c(c1O)-c1cccc3c1[C@@H](C2)N(C)CC3`, the call was inactive.

The values above are taken from PubChem BioAssay AID652128 (Broad Institute, 2013).
